{
  "source": "PubChem BioAssay (NCI)",
  "note": "Values joined by “and” are separate entries in the source; they are usually repeats but may differ in a detail not shown here. Equal values may be shown once. The panel holds about 83,000 compounds, 20% with a hit somewhere; the sample as a whole holds those more often.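 For each line, cells grew in 96-well plates with the test compound present at a single concentration for 48 hours.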 A number with no mark means an inactive call. Active and inactive are the calls of the source. Rule for the calls: active = growth percent below 10; inactive = the rest.",
  "data": [
    {"tested_on": "MDA-MB-468 breast", "assay": "NCI-60 one-dose screen, 48 h (100 = growth as untreated, 0 = no growth, -100 = all killed)", "conditions": "10 µM unless noted", "values": [
      {"smiles": "Cc1cc(=O)[nH]c(O)c1C#N", "growth": "97.5% and 95.9% and 111%"},
      {"smiles": "C=CC(=O)N[C@H](Cc1ccc(-c2cc(Cl)cc(Cl)c2)cc1)[C@H](O)[C@@H](O)C(=O)O", "growth": "85.5%"},
      {"smiles": "Cc1ccc(NC(=O)c2sc3nc(C)c(C(O)c4ccccc4)cc3c2N)cc1", "note": "(stereo not given)", "growth": "18.6%"},
      {"smiles": "O=C(N/N=C/c1ccccc1O)c1ccccc1", "growth": "12.1%"},
      {"smiles": "O=C(N/N=C/c1ccc2c(c1)OCO2)c1ccncc1", "growth": "116% and 124%"},
      {"smiles": "Cc1[nH]nc2ccc(-c3nc4cnc(N5CCN(C)CC5)cn4c3Nc3ccc(F)cc3Br)cc12", "growth": "56.2%"},
      {"smiles": "COC(=O)C(C)NS(=O)(=O)/N=C1\\NC(=O)NC1=C(Cl)Cl", "note": "(stereo not given)", "growth": "91.4%"},
      {"smiles": "O=S(=O)(NCCCNc1nccc(-c2c(-c3ccccc3)nc3sccn23)n1)c1ccc(F)cc1", "growth": "35.5%"},
      {"smiles": "COc1ccc(S(=O)(=O)c2ccc(C(N)=O)cc2)cc1NC(=O)c1[nH]c(C)c2c1CCCCC2=O", "growth": "31.9%"},
      {"smiles": "N#Cc1c(N)sc(=S)c2c1CCCC2", "growth": "110%"},
      {"smiles": "COc1cc(-c2ccc3c(c2)NC(=O)/C3=C\\c2ccc[nH]2)ccc1O", "growth": "16.6%"},
      {"smiles": "COc1ccc2c(c1)C(Br)=C(CCO)C2c1ccccc1", "note": "(stereo not given)", "growth": "-40.2% (active)"},
      {"smiles": "CCCCCCNc1nc(N2CCOCC2)c2[nH]c(NCCCCCC)nc2n1", "growth": "-76.7% (active)"},
      {"smiles": "O=C(Nc1cccc(C2=NCCN2)c1)c1ccc(OCCCOc2ccc(C(=O)Nc3cccc(C4=NCCN4)c3)cc2)cc1", "growth": "-24.4% (active)"},
      {"smiles": "CCOC(=O)C(Cc1ccccc1)(C(=O)OCC)C(Br)C(=O)c1ccccc1", "note": "(stereo not given)", "growth": "-9.41% (active)"},
      {"smiles": "COCCN1CCN(Cc2ccc(-c3n[nH]c4c3C(=O)c3c(NC(=O)NN5CCOCC5)cccc3-4)cc2)CC1", "growth": "-45.1% (active)"},
      {"smiles": "O=C(COc1cc(O)c2c(=O)cc(-c3ccccc3)oc2c1)Nc1ccccc1", "growth": "103%"},
      {"smiles": "C#C[C@@]1(O)[C@@H](CO)O[C@@H](n2cc(Br)c3c(Cl)ccnc32)[C@@H]1O", "growth": "14%"},
      {"smiles": "CCOc1ccc(C(=O)Cc2ccccc2)cc1", "growth": "90.2% and 96%"},
      {"smiles": "Cc1ccc2c(c1)C13C(=C2Br)CCCN1C(=O)c1ccccc13", "note": "(stereo not given)", "growth": "69.8%"},
      {"smiles": "N=C(N)c1ccc(-c2ccc(-c3cncc4ccccc34)s2)cc1F", "growth": "-90.6% (active)"},
      {"smiles": "COc1nc2c(cc1S(=O)(=O)c1ccccc1)CCc1c-2cnn1Cc1ccccc1", "growth": "45.7%"},
      {"smiles": "COc1ccc(Oc2nc(Nc3ccc(N4CCOCC4)cc3)ncc2NC(=O)c2cc(OC)cc(OC)c2)cc1", "growth": "86.6%"},
      {"smiles": "COc1ccc(C2CC(c3cccc(Nc4ccncc4)c3)=NN2c2ccccc2)cc1", "note": "(stereo not given)", "growth": "15.7%"},
      {"smiles": "O=C(c1nc2ccccc2[nH]1)C1C(c2cccc([N+](=O)[O-])c2)C2CC3CCCCC3N2[C@@]12C(=O)Nc1cc(Cl)ccc12", "note": "(stereo not given in full)", "growth": "1.53% (active)"},
      {"smiles": "COc1ccc(/C=C2\\CN(Cc3cn(CCNc4ccnc5cc(Cl)ccc45)nn3)C/C(=C\\c3ccc(OC)c(OC)c3)C2=O)cc1OC", "growth": "-37.7% (active)"},
      {"smiles": "O=C1C(=O)c2ccccc2C(O)=C1CCCc1ccc(C2CCCCC2)cc1", "growth": "17.5%"},
      {"smiles": "Cn1ncc2c(Nc3ccccc3Cl)nc(Cl)nc21", "growth": "97.1%"},
      {"smiles": "CN(C)c1ccc(/C=C/c2c(F)cccc2F)cc1", "growth": "81.3%"},
      {"smiles": "Cc1cc(N2CCN(CC(=O)Nc3ccc4c(ccn4Cc4ccccc4)c3)CC2)nc(N2CCCCCC2)n1", "growth": "13.1%"},
      {"smiles": "C=C(C[C@@](O)(C(=O)Oc1ccccc1)C(=O)C1CCCCC1)c1ccccc1", "growth": "85.3%"},
      {"smiles": "CC(=O)CCSc1ccc(OC(C)=O)cc1", "growth": "101%"},
      {"smiles": "CC(=O)c1cc2c(N)c(C(=O)Nc3cccc(Cl)c3)sc2nc1C", "growth": "45.3%"},
      {"smiles": "Cc1cc(OCc2ccc(C(F)(F)F)cc2)c2c(c1)C(=O)C=C(NCCN1CCCC1)C2=O", "growth": "51.3%"},
      {"smiles": "O=C(Nc1ccccc1O)c1ccccc1Nc1ccnc(C(F)(F)F)c1", "growth": "116%"},
      {"smiles": "NC(N)=Nc1ccc(Nc2cccc(Nc3ccc(Cl)c(C(F)(F)F)c3)c2)cn1", "growth": "-7.19% (active)"},
      {"smiles": "COc1ccc(-c2nn(-c3ccc(NC(=O)c4cc(Cl)cc(Cl)c4)cc3)cc2-c2ccncc2)cc1Cl", "growth": "70.1%"},
      {"smiles": "CCN1C(=O)N(CC)C2C1NN=c1s/c(=C3\\C(=O)N(CC(C)(C)C)c4ccccc43)c(=O)n12", "note": "(stereo not given)", "growth": "18%"},
      {"smiles": "O=C1CCCN1c1cccc2cccnc12", "growth": "98.8%"},
      {"smiles": "CCN(C(=O)N1CCN(c2cc3c(cc2F)c(=O)c(C(=O)O)cn3C2CC2)CC1)c1nc(-c2ccc(C)cc2)cs1", "growth": "-0.725% (active)"}
    ]}
  ]
}
